Experimental data: PubChem BioAssay
Active and inactive are the calls of the source.

Columns and labels:
[1] = tested on: Plasmodium falciparum Sir2 (PF13_0152, Sir2A); assay: pfSir2 binders on small-molecule microarrays, primary screen, biochemical, small-molecule microarray, 635 nm fluorescence (AID 1098); details: small-molecule microarray binding, fluorescence 635 nm; higher = more signal;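 also: score merges spot fluorescence intensity with its signal-to-noise ratio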
[2] = small-molecule microarray binders of probe aDKK1, primary screen, biochemical, biotinylated probe, 635/667 nm fluorescence (AID 1099); details: higher = more signal;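 also: score merges 667nm spot fluorescence with signal to noise across triplicate slides; reference of the scale not given here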
[3] = small-molecule microarray binders of probe aCHRDL2, primary screen, biochemical, biotinylated probe, 635/667 nm fluorescence (AID 1100); details: higher = more signal
[4] = splicing luciferase reporter signal modulators, primary screen, spliceosome inhibition project, cell-based, HEK293, splice +/- reporter (AID 1101); details: luminescence, 24 h, higher = more signal, called active from +8 up or from −8 down;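 also: HEK293 cells carrying a splicing-competent luciferase reporter gene; test concentration not given here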
[5] = target: Fibroblast growth factor 10 (Homo sapiens) (UniProt O15520); assay: FGF10 binders on small-molecule microarrays, primary screen, biochemical, small-molecule microarray, 635 nm fluorescence (AID 1102); details: FGF10 binding, fluorescence 635 nm, higher = more signal
[6] = tested on: glycogen synthase kinase-3 (GSK3A per assay name; protocol says GSK3B); assay: GSK3 binders on small-molecule microarrays, primary screen, biochemical, small-molecule microarray, 635 nm fluorescence, GSK3A (AID 1103); details: small-molecule microarray binding, fluorescence 635 nm; higher = more signal; also: the record names both GSK3A and GSK3B
[7] = target: Epidermal growth factor receptor (Homo sapiens) (UniProt P00533); assay: EGFR binders on small-molecule microarrays, primary screen, biochemical, small-molecule microarray, 635 nm fluorescence (AID 1104); details: EGFR binding, higher = more signal;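 also: score merges 667 nm emission intensity with spot signal to noise over triplicate slides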
[8] = target: Follistatin-related protein 3 (Homo sapiens) (UniProt O95633); assay: FSTL3 binders on small-molecule microarrays, primary screen, biochemical, small-molecule microarray, 635 nm fluorescence (AID 1105); details: FSTL3 binding, higher = more signal;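 also: score merges emission near 667 nm and signal to noise per printed spot across three slides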
[9] = target: Dickkopf-related protein 1 (Homo sapiens) (UniProt O94907); assay: DKK1 binders on small-molecule microarrays, primary screen, biochemical, small-molecule microarray, 635 nm fluorescence scan (AID 1106); details: DKK1 binding, higher = more signal;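 also: score merges emission near 667 nm with signal to noise over three replicate slides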
[10] = tested on: Inhibin beta A chain (activin A); assay: INHBA (activin A) binders on microarrays, primary screen, biochemical, small-molecule microarray, 635 nm fluorescence scan (AID 1107); details: small-molecule microarray binding, higher = more signal;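 also: mouse activin A protein probed at 4.33 µg/mL on printed slides; score merges bound-protein fluorescence near 667 nm with spot signal-to-noise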

Chain of Fibroblast growth factor 10 (Homo sapiens) (O15520 whole entry, looked up): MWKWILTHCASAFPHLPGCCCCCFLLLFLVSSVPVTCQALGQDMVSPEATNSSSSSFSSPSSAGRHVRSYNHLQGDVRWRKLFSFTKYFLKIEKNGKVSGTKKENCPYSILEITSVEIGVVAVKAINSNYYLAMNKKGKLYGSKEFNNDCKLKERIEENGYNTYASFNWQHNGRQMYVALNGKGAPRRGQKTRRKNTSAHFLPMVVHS
Chain of Epidermal growth factor receptor (Homo sapiens) (P00533 whole entry, looked up): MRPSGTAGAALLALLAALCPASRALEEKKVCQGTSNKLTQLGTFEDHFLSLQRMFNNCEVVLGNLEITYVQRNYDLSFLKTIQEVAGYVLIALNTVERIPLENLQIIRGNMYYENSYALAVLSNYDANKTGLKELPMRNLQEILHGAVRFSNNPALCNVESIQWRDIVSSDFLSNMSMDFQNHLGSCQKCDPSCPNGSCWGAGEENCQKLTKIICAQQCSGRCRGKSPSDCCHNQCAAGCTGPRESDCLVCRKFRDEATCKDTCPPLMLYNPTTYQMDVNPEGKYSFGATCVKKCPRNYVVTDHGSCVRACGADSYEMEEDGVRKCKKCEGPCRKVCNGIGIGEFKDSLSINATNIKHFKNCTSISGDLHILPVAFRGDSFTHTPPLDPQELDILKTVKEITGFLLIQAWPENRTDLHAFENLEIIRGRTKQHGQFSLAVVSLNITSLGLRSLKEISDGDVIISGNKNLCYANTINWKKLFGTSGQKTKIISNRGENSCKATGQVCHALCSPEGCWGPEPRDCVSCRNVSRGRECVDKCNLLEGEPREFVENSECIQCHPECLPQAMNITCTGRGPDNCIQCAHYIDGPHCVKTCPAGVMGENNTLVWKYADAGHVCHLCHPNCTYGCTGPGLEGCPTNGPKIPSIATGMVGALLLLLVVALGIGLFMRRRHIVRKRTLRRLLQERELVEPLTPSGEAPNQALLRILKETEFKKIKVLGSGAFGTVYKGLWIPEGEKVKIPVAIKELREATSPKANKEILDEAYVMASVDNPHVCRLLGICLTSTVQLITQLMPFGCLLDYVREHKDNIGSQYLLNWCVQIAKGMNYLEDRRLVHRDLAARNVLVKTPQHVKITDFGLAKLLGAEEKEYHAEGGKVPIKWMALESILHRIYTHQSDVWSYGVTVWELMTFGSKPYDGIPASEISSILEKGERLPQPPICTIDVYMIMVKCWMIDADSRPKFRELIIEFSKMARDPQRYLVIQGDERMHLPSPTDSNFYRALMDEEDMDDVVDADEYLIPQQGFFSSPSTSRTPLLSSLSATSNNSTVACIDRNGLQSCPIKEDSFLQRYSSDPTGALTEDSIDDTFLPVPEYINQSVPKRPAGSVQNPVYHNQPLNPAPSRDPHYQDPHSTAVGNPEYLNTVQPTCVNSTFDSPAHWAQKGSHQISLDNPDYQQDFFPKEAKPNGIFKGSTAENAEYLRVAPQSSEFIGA
Chain of Dickkopf-related protein 1 (Homo sapiens) (O94907 whole entry, looked up): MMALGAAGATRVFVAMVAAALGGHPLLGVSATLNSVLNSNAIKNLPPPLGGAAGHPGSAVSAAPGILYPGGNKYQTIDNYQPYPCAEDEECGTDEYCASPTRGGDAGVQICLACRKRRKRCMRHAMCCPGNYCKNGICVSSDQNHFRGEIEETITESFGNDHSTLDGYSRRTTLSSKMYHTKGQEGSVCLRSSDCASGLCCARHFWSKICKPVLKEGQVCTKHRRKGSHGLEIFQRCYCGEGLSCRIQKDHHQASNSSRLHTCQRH
Chain of Follistatin-related protein 3 (Homo sapiens) (O95633 whole entry, looked up): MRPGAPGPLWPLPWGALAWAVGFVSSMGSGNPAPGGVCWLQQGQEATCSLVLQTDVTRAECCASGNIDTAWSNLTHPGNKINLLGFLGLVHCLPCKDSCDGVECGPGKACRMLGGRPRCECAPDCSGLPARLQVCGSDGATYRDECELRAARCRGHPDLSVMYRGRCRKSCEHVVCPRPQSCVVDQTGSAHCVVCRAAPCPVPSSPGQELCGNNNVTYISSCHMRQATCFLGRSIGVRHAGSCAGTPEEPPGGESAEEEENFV

| Compound | composite z-score [1] | composite z-score [2] | composite z-score [3] | z-score [4] | composite z-score [5] | composite z-score [6] | composite z-score [7] | composite z-score [8] | composite z-score [9] | composite z-score [10] |
| --- | --- | --- | --- | --- | --- | --- | --- | --- | --- | --- |
| O=C1C2=CC[C@H]3C(=O)N(c4ccc(F)cc4F)C(=O)[C@H]3[C@H]2[C@H](O)[C@@H]2O[C@H]12 | 0.305 | -0.378 | -0.778 | -0.35 (inactive) | 0.472 | 0.578 | 0.347 | 0.453 | 0.658 | -0.172 |
| O=C1[C@H]2[C@H]3[C@H](O)[C@H](O)CC(=NO[C@@H]4O[C@H](CO)[C@@H](O)[C@H](O)[C@H]4O)[C@@H]3CC[C@H]2C(=O)N1C[C@@H]1CCCO1 | 0.355 | -0.29 | -0.565 | -1.45 (inactive) | 0.784 | 0.839 | 0.448 | 0.738 | 0.35 | -0.808 |
| CCN1C(=O)[C@H]2[C@H]3[C@H](O)[C@H](O)CC(=NOCC(C)C)[C@H]3CC[C@H]2C1=O | 0.301 | -0.311 | -0.621 | 0.72 (inactive) | 0.531 | 0.636 | 0.732 | 0.732 | 0.817 | 0.122 |
| CC(=O)OC[C@H]1O[C@H](C#CCCc2ccccc2)C=C[C@@H]1OC(C)=O | 1.05 | -0.0993 | -0.438 | 0.181 (inactive) | 0.787 | -0.113 | 0.187 | 0.981 | 1.02 | 0.309 |
| CC(CCN1CCCCc2nc(C)c(C)cc21)=NO[C@@H](C)c1cc(-c2c(C)cc(C)cc2C)no1 | 1.41 | -0.422 | 0.27 | 0.673 (inactive) | -0.488 | -1.05 | -1.51 | -1.35 | -0.0396 | 0.823 |
| CCCCOC(OCCCC)C(O)CSc1ccc2ccccc2c1 (stereo not given) | 0.302 | 0.166 | -0.392 | -0.0185 (inactive) | 0.379 | 0.68 | 0.549 | 0.589 | 0.486 | 0.251 |
| COc1ccc(OC[C@@H](CO)OC)cc1 | -0.276 | -0.233 | -0.401 | 1.18 (inactive) | 0.428 | 0.405 | 0.202 | 0.475 | 0.321 | 0.512 |
| COc1ccc(O[C@H]2C=C[C@@H](c3ccccc3)O[C@@H]2CON=C2c3cc(OC)ccc3O[C@H](c3cccc(OC)c3)[C@H]2O)cc1 | -0.177 | 0.242 | -0.279 | 0.65 (inactive) | 0.886 | 0.192 | 0.531 | 0.589 | 0.434 | -0.393 |
| CC(C)=NOC(C)CN1CCCc2nc(C)c(C)cc21 (stereo not given) | 1.19 | -0.446 | -0.696 | 0.484 (inactive) | 0.809 | 1.1 | 0.697 | 1.16 | 0.63 | 0.206 |
| O=C1[C@H]2[C@H]3[C@H](O)[C@H](O)CC(=NO[C@@H]4O[C@H](CO)[C@@H](O)[C@H](O)[C@H]4O)[C@H]3CC[C@H]2C(=O)N1C[C@@H]1CCCO1 | 0.323 | -0.273 | -0.344 | 0.0676 (inactive) | 0.0269 | -0.027 | 0.522 | 0.0553 | -0.0079 | -0.915 |
| C#CCCCON=C1C[C@@H](O)[C@@H](O)[C@@H]2[C@@H]3C(=O)N(C4CCCCC4)C(=O)[C@@H]3CC[C@@H]12 | 0.369 | 0.0266 | -0.287 | 0.466 (inactive) | 0.743 | -0.0432 | 0.336 | 0.556 | 0.692 | 0.265 |
| CC(C)CN1CCc2nc(-c3ccccc3)c3c(c2C1)CO[C@@H](C)C3 | 0.639 | 0.264 | -0.291 | 0.185 (inactive) | 0.929 | 1.16 | 0.383 | 1.05 | 0.512 | 0.0576 |
| CC(C)=NO[C@H](C)c1cn([C@@H]2COC[C@H]2O)nn1 | 0.52 | -0.0146 | -0.607 | -0.413 (inactive) | 0.728 | 0.788 | 0.539 | 0.67 | 0.669 | -0.0201 |
| COC(=O)[C@H](C)NC(=O)CCC1CC(OC(=O)NCCc2ccc(F)cc2)CC2(CCCC(COC(=O)NCc3ccccc3)O2)O1 (stereo not given in full) | 0.768 | -0.128 | -0.37 | -0.114 (inactive) | 0.834 | 1.28 | 0.462 | 1.29 | 0.477 | 0.0384 |
| CCOC(=O)[C@H](CC(C)C)NC(=O)CCC1CC(OC(=O)NCCc2ccc(F)cc2)CC2(CCCC(COC(=O)NCCOC)O2)O1 (stereo not given in full) | 0.745 | 0.0045 | -0.411 | -0.0891 (inactive) | 1.15 | 0.953 | 0.633 | 1.36 | 0.96 | -0.0586 |
| CCOC(=O)[C@H](CC(C)C)NC(=O)CCC1CC(OC(=O)NCCc2ccc(F)cc2)CC2(CCCC(COC(=O)NCCCN3CCCC3=O)O2)O1 (stereo not given in full) | -0.0927 | -0.234 | -0.509 | 0.764 (inactive) | 0.93 | 0.519 | 0.261 | 0.572 | 0.946 | -0.131 |
| COc1ccc2c(c1)O[C@@H](c1cccc(C(F)(F)F)c1)[C@H](O)C2=O | 0.0008 | -0.14 | -0.324 | -0.912 (inactive) | 0.213 | 0.39 | 0.349 | 0.416 | 0.356 | 0.149 |
